From PubChem
LmPK inhibitor = LmPK (Leishmania mexicana) enzyme inhibition; Q27686; purified LmPK, Kinase-Glo ATP luminescence, 1 h; Potency, µM (top dose mostly 57.5 µM), for the others: at the top dose activity change, negative = inhibition, usual class: inhibitors; actives 0.37% (n = 290,000); AID 1721; further: potency means the concentration at half of the fitted maximal effect; on the % scale 0 is the no-effect control and ±100 the full control effect
Target sequence (Q27686 whole entry, looked up): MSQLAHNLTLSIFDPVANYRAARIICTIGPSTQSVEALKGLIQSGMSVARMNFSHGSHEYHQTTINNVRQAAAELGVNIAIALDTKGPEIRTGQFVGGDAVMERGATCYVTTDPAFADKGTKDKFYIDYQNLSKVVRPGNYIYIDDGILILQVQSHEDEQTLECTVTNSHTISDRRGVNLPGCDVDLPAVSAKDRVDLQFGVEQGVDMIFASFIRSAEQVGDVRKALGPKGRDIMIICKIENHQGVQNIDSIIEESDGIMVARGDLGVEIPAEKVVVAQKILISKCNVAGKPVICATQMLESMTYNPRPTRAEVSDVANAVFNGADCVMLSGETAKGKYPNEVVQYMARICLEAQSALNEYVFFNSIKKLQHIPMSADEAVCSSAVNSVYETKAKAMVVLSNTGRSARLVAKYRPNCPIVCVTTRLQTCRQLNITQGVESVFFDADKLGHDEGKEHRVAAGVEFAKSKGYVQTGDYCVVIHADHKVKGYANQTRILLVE
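ATP generated from ADP (0.1 mM) and PEP (0.5 mM) by 0.1 nM LmPK over 1 h at room temperature (pH 7.2 imidazole buffer) was detected by coupled luciferase luminescence. Values were normalized to uninhibited and no-enzyme wells.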
CHX counter = affects cycloheximide protein synthesis inhibition readout, counter-screen; AID 2314; max response, %; actives 12% (n = 300,000); cell reporter, cycloheximide protein synthesis inhibition counterscreen; in the data active means max response mostly above about 13%, no sharp cut-off; inactive means mostly below about 14%; further: read at 38.3 µM for the half of the compounds with a filed dose; 0% is about no effect
Pf growth 96h = P. falciparum growth inhibition at 96 hours. P. falciparum luciferase reporter growth, 96 h. Potency, µM (doses to about 28.7 µM), for inactives: at the highest dose activity change, negative = inhibition, actives largely listed as inhibitors. actives 6.9% (n = 320,000). AID 504834; further: potency means the concentration at half of the fitted maximal effect; on the % scale 0 is the no-effect control and ±100 the full control effect
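Erythrocytes infected with luciferase-expressing P. falciparum were dispensed at 2% hematocrit and 0.05% parasitemia (final), then incubated with compounds 96 hours at 37 C in 5% CO2. Luminescence after detection reagent addition reported growth.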
Pf growth 48h = P. falciparum growth inhibition at 48 hours (one generation). P. falciparum luciferase growth in erythrocytes, 48 h. Potency, µM (titrated, usually from 28.7 µM), without a hit: at the highest dose activity change, negative = inhibition, most hits filed as inhibitors. actives 5.9% (n = 310,000); further: potency means the concentration at half of the fitted maximal effect; on the % scale 0 is the no-effect control and ±100 the full control effect
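Luciferase-expressing P. falciparum in infected erythrocytes (2% hematocrit, 0.1% parasitemia final) in RPMI 1640/0.5% Albumax were exposed to compound for 48 hours at 37 C, 5% CO2; growth read as luminescence.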
Shiga toxin inh = Shiga toxin inhibition; inhibition, % at 38.7 µM; AID 2315; Vero cells, Shiga toxin protein synthesis inhibition reporter; actives 9.2% (n = 290,000); in the data active means inhibition mostly above about 28%, no sharp cut-off; inactive means mostly below about 43%; further: 0% is about no effect
Starred values were filed as active, the others as inactive; i = inactive; ? = inconclusive; . = no result shown; + = active, no number; [ ] = another dose, or the depositor's remark. An excerpt weighted towards active compounds, which were near 22% of everything screened. Unless noted, the call rests on the fitted dose curve; in most records, active means well fitted inhibition curve with a large enough effect; inconclusive means small, poorly fitted or top-dose-only effect, or another doubt; inactive means no such curve, though single readings can be large or run the other way.

SMILES	LmPK inhibitor	CHX counter	Pf growth 96h	Pf growth 48h	Shiga toxin inh
CCCCCN(C(=O)CCC(=O)OC(C)C(=O)c1ccccc1)c1c(N)n(CCCC)c(=O)[nH]c1=O (stereo not given)	.	.	43%	36%	.
COCCn1c(N)c(N(Cc2ccccc2)C(=O)COc2ccccc2F)c(=O)[nH]c1=O	.	.	10%	-25%	.
Cc1cc(Cl)ccc1NC(=O)COC(=O)c1c(C)noc1C	.	.	-11%	-9%	.
NNC(=O)COc1ccc(F)cc1	4%	-2	-15%	0%	-8
O=C(NCCCc1ccccc1)c1ccc(F)cc1	-4%	34*	17µM*	38%	55*
COc1ccc(S(=O)(=O)N2CCN(CCCOc3ccc(F)cc3)CC2)cc1OC	-2%	-1	4.7µM*	?	3
Cc1ccccc1-n1nc(C)c2cc(C(=O)N3CCOCC3)sc21	2%	19	3.3µM*	-17%	20
Cc1nn(C)c(C)c1CN(C(=O)C1CCC(=O)N(C2CCCCCC2)C1)C(C)C (stereo not given)	7%	31*	12µM*	?	43
O=C1CC(c2ccccc2)CC(O)=C1C=NCc1ccncc1 (stereo not given)	-6%	-1	12µM*	9%	-15
N#CCC(=O)N1CCN(C=O)CC1	-1%	-8	43%	3%	-9
OC1OC[C@H](O)[C@@H](O)[C@@H]1O (stereo not given in full)	.	-5	.	.	-3
O=C(CSc1ccccc1)Nc1ccc2c(c1)OCCO2	-9%	40*	8.3µM*	298%	75*
O=C(CCC(=O)Nc1ccc(F)cc1)N/N=C/c1ccccc1	0%	0	1.5µM*	4%	4
COC(=O)C1=C(C)N(CCc2ccc(OC)c(OC)c2)C(=O)C1	-3%	-4	.	.	12
CCc1nc(CN2CCN(c3cc(C(F)(F)F)ccn3)CC2)c(C)[nH]1	1%	2	5%	-6%	31
O=C(CCSc1ccccc1)N1CCN(c2ccccc2)CC1	3%	39*	?	75%	90*
CCO[C@H]1OC(C(=O)N2CCN(Cc3ccc4c(c3)OCO4)CC2)=C[C@@H](C(C)(C)C)[C@@H]1CCCO	11%	-2	?	6.6µM*	-12
Cc1csc2ncc(C(=O)NCc3ccco3)c(=O)n12	2%	-1	46%	-5%	-3
Cc1coc2c(C)c3oc(=O)c(CCC(=O)N4CCC(C(=O)NCCCC(=O)O)(c5ccccc5)CC4)c(C)c3cc12	9%	-4	9.3µM*	?	-7
Cc1ccc(-c2onc3ccc(C4(C)OCCO4)cc23)cc1	-6%	-5	.	9%	-23
CCC(c1nnnn1CCOC)N(Cc1cc2cc(C)c(C)cc2[nH]c1=O)CC1CCCO1 (stereo not given)	0%	-4	15µM*	.	-23
CCOc1ccc(NC(=O)CSc2nnnn2-c2ccc(C(N)=O)cc2)cc1	-1%	13	18%	26%	-5
CCc1ccc(O)c(CNCCNCc2cc(CC)ccc2O)c1	.	.	5.9µM*	6.6µM*	.
Cc1cccn2c(=O)c3c(nc12)N1CCc2ccccc2C1C1(C3)C(=O)NC(=O)N(C)C1=O (stereo not given)	5%	14	.	13µM*	-16
CC(=O)c1ccc(NC(=O)c2ccc(N3C(=O)c4cccnc4C3=O)cc2)cc1	2%	22*	-12%	16%	32
SMILES	LmPK inhibitor	CHX counter	Pf growth 96h	Pf growth 48h	Shiga toxin inh
Nc1[nH]n(-c2ccccc2)c(=O)c1N=Nc1ccc2c(c1)OCO2	-13%	36*	344%	216%	121*
CNC(=O)c1cc(C(=O)c2ccc(F)cc2C(F)(F)F)c[nH]1	0%	-5	5%	-8%[0.00184 µM]	-12
CN1CCN(S(=O)(=O)c2ccc(Oc3cccc(C(F)(F)F)c3)nc2)CC1	.	.	32%	?	.
COc1ccc(CCCc2nc3ccccc3[nH]2)cc1	3%	22*	?	?	70
S=C(Nc1nc2c(s1)CCCC2)NC1CC1	3%	52*	0%	?	77*
COc1ccc(NC(=O)CN(C)C(=O)c2cccc(S(=O)(=O)Nc3ccccc3Cl)c2)cc1	.	.	?	-24%	.
Cc1ccc(C(=O)Nc2cccc(NC(=O)CN3CCCCC3)c2)cc1	-22%	14*	1%	-5%	.
Cc1c(C(=O)N2CCN(c3ccccc3F)CC2)sc2nc(-c3ccccc3)cn12	3%	-2	1.9µM*	2%	4
Cc1cc(C(=O)N/N=C/c2ccc([N+](=O)[O-])s2)c2ccccc2n1	-2%	-2	6%	4.7µM*	1
CCC(C)NC(=O)CCC(=O)Nc1ccc2nc(N3CCOCC3)cc(C)c2c1 (stereo not given)	1%	31	?	-4%	37
CC(OC(=O)CN1C(=O)NC2(CCCC2)C1=O)C(=O)Nc1cccc(Cl)c1 (stereo not given)	1%	-3	8%	-1%	6
O=C(NCC(c1ccco1)N1CCCCC1)c1ccc(S(=O)(=O)Nc2ccccc2)cc1 (stereo not given)	.	.	?	-20%	.
Cc1ccc(NC(=O)CNc2ccc(OC(C)C)cc2)cc1	-6%	16*	44%	.	10
COc1ccc(-c2cnc(N)n2CC2CCCO2)cc1 (stereo not given)	-10%	22*	.	?	65
Cc1cccc(C(=O)NC2CCN(S(=O)(=O)c3ccccc3)CC2)c1	-7%	-4	-1%	-1%	-22
COc1cc(/C=C/C(=O)c2ccc(NS(=O)(=O)c3ccc(C)cc3)cc2)ccc1OC(F)F	1%	4	?	15µM*	19
COc1cccc(C(=O)Nn2cnnc2)c1OC	-1%	-4	2.1µM*	8%	.
COC(=O)c1cccc(-n2nnnc2SCC(=O)Nc2nc3c(s2)CCCC3)c1	-5%	-3	?	-10%	1
O=C(CN1C(=O)c2ccccc2C1=O)NCCc1c[nH]c2ccc(Cl)cc12	5%	-3	?	-9%	16
CCN(CC(=O)Nc1ccccc1OC)C(=O)c1cc(S(=O)(=O)N2CCCCCC2)ccc1OC	.	.	5.2µM*	?	.
Cc1ccc2[nH]cc(CCNC(=O)c3ccc4c(c3)OCO4)c2c1	5%	2	-16%	39%	2
O=C(NCCN1CCOCC1)Nc1ccc(Cl)cc1	8%	13*	4.7µM*	31%	22
COc1cccc(/C=C/C(=O)Nc2ccc(OC)nc2)c1	4%	30*	5%	19%	88*
COc1ccccc1NC(=O)C1=C(C)NC(SCC(=O)Nc2ccc(C(=O)O)cc2)=C(C#N)C1c1cccs1 (stereo not given)	7%	-2	?	?	-2
